HCV inhibitor – blocks hepatitis C virus. 340,000 tested, 3.4% active. Huh7.5.1 HCVcc-Cre infection, luciferase reporter, 44 h. Potency, µM (doses to about 41.8 µM), for the others: at the top dose activity change, negative = inhibition, most hits filed as inhibitors; further: potency means the concentration at half of the fitted maximal effect; on the % scale 0 is the no-effect control and ±100 the full control effect
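A cell-based infection assay in which seeded cells (1,000 per well) receive test compound after 4 h, are inoculated with HCVcc-Cre at approximately 0.5 moi, and are incubated 44 h before luminescence detection.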
Shiga inhibitor – inhibitors of Shiga toxin in Vero cells. Vero cells, Shiga toxin protein synthesis inhibition reporter. inhibition, % at 38.7 µM. 290,000 tested, 9.2% active. AID 2315; in the data active means inhibition mostly above about 28%, no sharp cut-off; inactive means mostly below about 43%; further: 0% is about no effect
Pf growth 96h – P. falciparum growth inhibition at 96 hours. Potency, µM (highest dose often 28.7 µM), without a hit: at the highest dose activity change, negative = inhibition, most hits filed as inhibitors. AID 504834. P. falciparum luciferase reporter growth, 96 h. 320,000 tested, 6.9% active; further: potency means the concentration at half of the fitted maximal effect; on the % scale 0 is the no-effect control and ±100 the full control effect
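Readout is luminescence from an integrated firefly luciferase in P. falciparum. Red cells, 2% hematocrit and 0.05% parasitemia final, were cultured with compound through two parasite generations (96 hours) at 37 C, 5% CO2.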
Pf growth 48h – inhibits P. falciparum growth in the first generation, 48 h | Potency, µM (doses to about 28.7 µM), inactives show at the top dose activity change, negative = inhibition, actives largely listed as inhibitors | 310,000 tested, 5.9% active | AID 504832 | P. falciparum luciferase growth in erythrocytes, 48 h; further: potency means the concentration at half of the fitted maximal effect; on the % scale 0 is the no-effect control and ±100 the full control effect
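In quantitative HTS format, infected erythrocytes bearing luciferase-reporter parasites were treated for a single generation at 37 C. Luminescence after adding detection reagent served as the growth measure.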
CHX counter – affects cycloheximide protein synthesis inhibition readout, counter-screen; max response, %; 300,000 tested, 12% active; cell reporter, cycloheximide protein synthesis inhibition counterscreen; in the data active means max response mostly above about 13%, no sharp cut-off; inactive means mostly below about 14%; further: read at 38.3 µM for the half of the compounds with a filed dose; 0% is about no effect
AMA1 RON2 block – inhibitors of Plasmodium falciparum AMA1-RON2 interaction. AID 720542. 360,000 tested, 0.2% active. AlphaScreen AMA1-biotinylated RON2 peptide binding. Potency, µM (series often up to 58.2 µM), for the others: at the top dose activity change, negative = inhibition, most hits filed as inhibitors;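 further: potency means the concentration at half of the fitted maximal effect; 0% = vehicle wells and -100% = peptide control; nearly all actives have a fitted effect of over 45% in size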
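AMA1 (3D7) with his tag at 25 nM final met compounds first, then biotinylated RON2 peptide at 25 nM; detection used donor plus acceptor beads, 10 µg/mL apiece, read by AlphaScreen after 30 min at room temperature.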
Active calls of the source: *; i = inactive; ? = inconclusive; · = not tested or not shown; [ ] = remark or other dose. Shown are actives, neighbours in structure and some others; about 21% of the full set was active somewhere. Unless noted, the call rests on the fitted dose curve; in most records, active means well fitted curve in the direction sought with a large enough effect; inconclusive means small, poorly fitted or top-dose-only effect, or another doubt; inactive means no such curve, though single readings can be large; an effect the other way counts as inactive or inconclusive.

SMILES	HCV inhibitor	Shiga inhibitor	Pf growth 96h	Pf growth 48h	CHX counter	AMA1 RON2 block
COc1ccc(S(=O)(=O)N2CCCCC2c2cc(C(=O)NCc3ccccc3)no2)cc1 (centres undefined)	·	·	·	·	·	1%
CSc1ccccc1NC(=O)C1=CC(c2cccs2)=NS(=O)(=O)N1C	12%	15*	3%	?	4	-10%
Cc1cc(C)c(C#N)c(SCC2COc3ccccc3O2)n1 (centres undefined)	?	13	25%[5.75 µM]	0%	21*	73%
COc1cccc(NC(=O)CSc2nn3c(=O)c(C)nnc3s2)c1	-5%	-9	9.3µM*	?	-3	21%
COc1cccc(-c2cccc(-c3nc(C(=O)NCCCN4CCOCC4)cc4c3[C@H](CCO)N(S(=O)C(C)(C)C)C4)c2)c1 (some centres undefined)	·	·	·	·	·	12%
COc1ccc(S(=O)(=O)N(C)C[C@H]2Oc3ccc(NS(=O)(=O)c4cn(C)cn4)cc3C(=O)N([C@H](C)CO)C[C@@H]2C)cc1	18%	·	·	·	·	8%
O=C(Cc1cccc(NC(=O)C2CCN(C(=O)CCc3ccccc3)CC2)c1)Nc1cccc(C(=O)N2CCCCC2)c1	-67%	·	·	·	·	5%
CCN(CC)C(=O)c1ccc(C(=O)c2ccccc2)cc1	?	37	94%	·	32*	-5%
COCCC1CCCCN1C(=O)c1cc(COc2ccc(C)nc2)on1 (centres undefined)	·	45	?	-12%	49*	-2%
Nc1c(C(=O)c2ccc(Cl)cc2)sc2nsc(SCCN3CCOCC3)c12	?	19	5%	-9%	6	14%
Cc1ccc(/C=N/NC(=O)CSc2nc3ccccc3c(=O)n2-c2ccccc2C)s1	?	-11	12µM*	-30%	-3	3%
C/C=C/C=C/C(=O)[C@@H]1[C@@H]([C@]2(C)OC(=O)C(C)=C2O)[C@H]2/C(=C(O)/C=C/C=C/C)C(=O)[C@]1(C)C(=O)C2(C)O (some centres undefined)	-3%	1	7.4µM*	-25%	-5	-17%
CC(=O)Nc1ccc(S(=O)(=O)N2CCC3(CC2)CC(=O)c2ccccc2O3)cc1	1%	·	?	-28%	·	2%
CCCC1COC(Cn2cncn2)(c2ccc(Cl)cc2Cl)O1 (centres undefined)	-2%	-14	10%	12µM*	-12	-10%
Cc1ccc(OCC(=O)Nc2cc(S(=O)(=O)N3CCOCC3)ccc2N2CCCC2)cc1	?	·	?	?	·	-23%
O=C(NCC1COc2ccccc2O1)c1ccco1 (centres undefined)	11%	-4	?	3%	1	17%
COc1ccccc1Nc1nc(-c2c(C)[nH]c3ccccc23)cs1	?	2	2.3µM*	5.2µM*	8	-2%
CCOc1ccc2nc(NC(=S)NCc3ccccc3)sc2c1	-11%	0	4.1µM*	·	10	46%
CCN(C(=O)COC(=O)COc1ccc(Cl)c(C)c1)C1CCS(=O)(=O)C1 (centres undefined)	7%	·	5%	?	·	39%
Cc1c(-c2nc(N)nc(Nc3ccccc3F)n2)oc2ccccc12	?	187*	·	100%	57*	-9%
Cc1cccc(Nc2nc(-c3ccccc3)c(C(=O)Nc3cccnc3)s2)c1	?	48*	?	-18%	33*	17%
NC(COCc1ccccc1)c1csc(Nc2ccc(C(=O)NCCO)cc2)n1 (centres undefined)	·	·	·	·	·	77%
Cn1c(O)c(N=Nc2ccccc2[N+](=O)[O-])c2ccccc21	0%	75*	i	77%	31*	-11%
COc1cccc(NC(=O)CN(C)S(=O)(=O)c2ccc3c(c2)CCC(=O)N3)c1	-8%	1	7.4µM*	17%	-2	-4%
OC(COc1cccc2ccccc12)CN1CCOCC1 (centres undefined)	5%	·	·	·	·	-4%
SMILES	HCV inhibitor	Shiga inhibitor	Pf growth 96h	Pf growth 48h	CHX counter	AMA1 RON2 block
CCC(=O)NC1=C(NC(C)c2ccccc2)C(=O)c2ccccc2C1=O (centres undefined)	-2%	43	0.93µM*	·	16	-14%
Cc1ccc(S(=O)(=O)N2CCN(Cc3ccccc3)CC2)s1	1%	·	?	-12%	·	-10%
O=C(COc1ccccc1Cl)Nc1ccc2c(c1)OCO2	-4%	71*	-12%	219%	42*	0%
CCOc1cc(CNCC(C)C)cc(Cl)c1OCc1ccccc1	?	15	5.2µM*	13µM*	0	23%
Cc1cc(Nc2ccc3c(c2)OCCO3)c2ccccc2n1	-8%	15	?	?	12	-13%
O=C(NNC(=S)NC(=O)c1cccs1)c1ccc(NC(=O)c2ccccc2)cc1	?	-2	58%	?	-4	60%
CCc1ccc(CNC(=O)CCc2cn(C)c3ccccc23)cc1	-6%	-7	1%	5%	7	-3%
O=c1c2ccccc2ncn1CCCSc1ccc(Cl)cc1	26%	-5	8%	5%	-3	0%
O=C(COC(=O)c1cccc(F)c1)Nc1ccc2c(c1)OCCO2	13%	·	133%	113%	·	3%
NC(=O)[C@@H]1CCCN1Cc1nc(-c2ccccc2)no1	-1%	7	?	22%	-1	-5%
Cc1cc(C(=O)Nc2ccc(F)c(Cl)c2)on1	3%	6	33%	?	19*	6%
CC1CN(C(=O)c2ccccc2Nc2ccc(SC(F)F)cc2)CC(C)O1 (centres undefined)	-1%	-6	?	?	-3	7%
COc1cccc(C(=O)COc2cccc(NC(=O)c3cccc([N+](=O)[O-])c3)c2)c1	8.9µM*	15	?	?	-3	-9%
Cc1ccc(Nc2c([N+](=O)[O-])c(=O)oc3ccccc23)cc1	?	-6	?	?	-11	-6%
Cc1ccc(S(=O)(=O)N/N=C\c2ccc([N+](=O)[O-])o2)cc1C	8%	-16	4.1µM*	-8%	-7	-5%
COC(=O)C(CCSC)NC(=O)c1cc2c(n(-c3ccc(C)cc3)c1=O)CCCC2=O (centres undefined)	4%	25	?	23%	19*	-1%
Cc1cc(C)n2nc(SCCCC(=O)c3ccc(F)cc3)nc2n1	1%	20	?	-26%	1	4%
CC(=O)C[C@H]1SC[C@@H](C(C)C)N1S(=O)(=O)c1ccc(C)cc1	·	·	·	·	·	2%
O=C(O)Cn1c2ccccc2c2n[nH]c(=S)nc21	23%	·	3.7µM*	-5%	-4	88%
COc1ccccc1Nc1nc(-c2sc(NC(=O)C(C)(C)C)nc2C)cs1	2.5µM*	14	12µM*	?	2	-4%
O=C(c1ccco1)N1CCN(c2ncnc3scc(-c4cccs4)c23)CC1	?	-12	?	12µM*	-3	-3%
O=C(NCCOc1ccccc1)c1cncc(Br)c1	-8%	78*	121%	·	45*	13%

Compound activity as filed in PubChem.
